The structures appear in SMILES notation. In all, about 360,000 compounds went through this assay and about 780 (0.22%) were called active. The sample holds actives, similar compounds and a random draw of the others, so the mix is not that of the screen. Cut-off read from the data, not from the text of the source: active = inhibition above about 8.5% (passing the limit was not always enough); inconclusive = no clear call, values can overlap the other calls.

Data on 53 molecules can be found in PubChem BioAssay AID588549 (Broad Institute, 2011).

This assay has as its system Mycobacterium tuberculosis FadD28 fatty-acid-AMP ligase. The assay can be described thus: inhibitors of FadD28 bisubstrate probe binding, primary screen, biochemical, fluorescence polarization, single point (AID 588549). The settings on record: at 12.5 µM, active compounds read high.
Usually inhibition stands for the relative decrease from the control value, in per cent. Consider `Cc1nnc(CN(C)Cc2cn[nH]c2-c2ccc(-c3ccccc3)cc2)o1`, for which the inhibition is -1.34% (inactive).

On to `Cc1cc(C)c(C#N)c(SCC(=O)N(CC(C)C)C2CCS(=O)(=O)C2)n1` (stereo not drawn), for which the inhibition was -3.78% (inactive). For `O=S(=O)(Nc1ccc2nc(-c3ccco3)[nH]c2c1)c1ccccc1`, the inhibition was -2.01% (inactive). For `Cn1c(=O)n(CCc2ccccc2)c(=O)c2c1nc1n2CCCN1c1ccccc1`, the inhibition is -3.89% (inactive).

In the case of `CCc1nc2c(OCCOc3ccccc3)cccn2c1N(C)C(=O)c1cccs1`, the inhibition is -4.76% (inactive).

On to `COCCCNC(NC(=O)c1ccc(OC)cc1)C(Cl)(Cl)Cl` (stereo not drawn), for which the inhibition was -3.52% (inactive). Take `O=C(O)c1ccc(N/N=C/c2ccc3ncccc3c2)cc1`: the inhibition was -1.11% (inactive).

On to `COCCNC(=O)CN(Cc1ccco1)C(=O)CCC(=O)Nc1nccs1`, for which the inhibition was -3.92% (inactive). With `Cc1ccc(S(=O)(=O)N(C)c2ccc(OCC(=O)OCc3ccc(C#N)cc3)cc2)cc1`, the inhibition was -1.59% (inactive). `COc1cccc(/C=C2\SC(=N)N(c3ccc(F)cc3)C2=O)c1`: the inhibition was -2.96% (inactive). With `O=C1NC(=O)N(c2ccccc2)C(=O)/C1=C/c1ccc([N+](=O)[O-])s1`, the inhibition was 25.4% (active). In the case of `COc1cccc(C(=O)Oc2cc(C)[nH]c(=O)c2[N+](=O)[O-])c1`, the inhibition is -0.419% (inactive). As to `CCc1nc2ccc(C(=O)NC3CCN(Cc4ccccc4)CC3)cn2c1N(CC)CCOC`, the inhibition is -4.48% (inactive).

`COc1ccc(C(=O)c2c(C)c(CCC#N)n3ccccc23)c(OC)c1`: the inhibition was -2.38% (inactive).

On to `CC1CCN(C(=O)c2cc3nc(C4CC4)cc(C(F)(F)F)n3n2)CC1`, for which the inhibition was -2.25% (inactive). For `COc1ccc(OC)c(S(=O)(=O)N(C)CC(=O)N2CCN(c3ccccc3)CC2)c1`, the inhibition is -3.85% (inactive). On to `OC(CNC1CCCC1)COc1ccc(F)cc1` (stereo not drawn), for which the inhibition was -4.58% (inactive). As to `CCn1nnc2cc(C(=O)Nc3ccc(C(=O)OC(C)C)cc3)ccc21`, the inhibition was -3.75% (inactive). Under `COc1cc(C(O)c2nc(-c3cnn(C)c3)cs2)ccc1F` (stereo not drawn) stands -2.58% (inactive). For the molecule `COc1ccc(OC)c(C(=O)c2coc3ccc(O)c(CN4CCOCC4)c23)c1`, the inhibition was -2.66% (inactive). On to `COc1cc(CCC(=O)Nc2ccncc2Cl)cc(OC)c1OC`, for which the inhibition was -0.965% (inactive). Under `COc1ccc(Br)cc1/C=N/Nc1ccc(S(=O)(=O)Nc2ccccc2C(=O)O)cc1[N+](=O)[O-]` stands -1.21% (inactive). As for `Nc1ncc(CN2CCCC(C(=O)Nc3ccc(-c4ccco4)cc3)C2)cn1` (stereo not drawn), the inhibition is -5.68% (inactive). In the case of `COc1cccc(N2C(=O)NC(=O)/C(=C\c3ccc([N+](=O)[O-])s3)C2=O)c1`, the inhibition is 16.4% (active). With `COc1cccc(C2CC(c3ccccc3)=NN2S(=O)(=O)c2ccccc2)c1OC` (stereo not drawn), the inhibition is 9.71% (active). As to `COC(=O)C1CCN(C(=O)c2ccc3oc(Cc4ccc(Cl)cc4)nc3c2)CC1`, the inhibition is -0.812% (inactive). As for `CCCS(=O)(=O)Nc1c(C(=O)O)[nH]c2ccccc12`, the inhibition was 1.47% (inactive). Consider `COc1cc(/C=C2/C(=O)NN(c3cccc(Cl)c3)C2=O)cc(Br)c1O`, for which the inhibition is 14.2% (active). Under `Cc1ccc(NC(=O)CSCC(=O)NC2CCCCC2)cc1` stands 1.13% (inactive). On to `Cc1ccc(S(=O)(=O)N2C[C@H]3C(=O)C[C@@H](c4cccc5ccccc45)N(S(=O)(=O)c4ccc(C)cc4)[C@H]3C[C@H]2c2ccc(Cl)cc2)cc1`, for which the inhibition was -2.51% (inactive). For `OCc1ccc(-c2ccccc2)c(-c2ccccc2)c1`, the inhibition was -0.325% (inactive).

For `CCC(CC)c1nnc(NC(=O)c2nn(C)c(=O)c3ccccc23)s1`, the inhibition is -1.39% (inactive). Consider `COc1cc(C(=S)NCc2ccccc2)cc(Br)c1O`, for which the inhibition was 11% (active).

For the molecule `Cc1noc(C)c1-c1ccc(C(=O)NCc2ccncc2)c2occc12`, the inhibition is -2.15% (inactive).

For `Cc1cc(-c2ccc(C)c(S(=O)(=O)NC(C)Cc3ccco3)c2)on1` (stereo not drawn), the inhibition was -1.87% (inactive). The result for `COc1ccc(C(=O)Nc2ccnn2C2CCN(Cc3ccncc3)CC2)cc1` reads -2.54% (inactive); that for `C=CCN(CC=C)CCOc1ccccc1[N+](=O)[O-]`, 0.271% (inactive); that for `O=C1c2ccccc2C2=Nc3ccccc3SC(c3ccccc3F)C12` (stereo not drawn), -4.89% (inactive). Take `O=C(Nc1c2c(nn1-c1ccccc1)CS(=O)(=O)C2)C1CCCC1`: the inhibition was -0.538% (inactive). Consider `COc1ccc(N2C(=O)/C(=C/c3ccco3)C(=O)NC2=S)cc1`, for which the inhibition is 32.5% (active). On to `Cc1nc(NC(=O)CN(C)S(=O)(=O)c2ccc(Cl)cc2)sc1C`, for which the inhibition was 0.291% (inactive). Turning to `O=c1c(F)cn(C2CCCO2)c(=O)n1Cc1ccccc1Cl` (stereo not drawn), the inhibition was -2.45% (inactive). On to `N#Cc1ccc(C(=O)OCC(=O)NC(=O)NC2CCCCC2)cc1`, for which the inhibition is -1.55% (inactive). Turning to `CCC(C)(C)c1ccc(Oc2ccc(NC(=O)COC(=O)C3=COCCO3)cc2)cc1`, the inhibition is -2.88% (inactive). For `Cc1ccc(S(=O)(=O)N2CCOCC2)cc1NC(=O)CSc1nnc(N)s1`, the inhibition was 1.4% (inactive).

Consider `CC(Nc1ccccc1)c1cccnc1` (stereo not drawn), for which the inhibition was -4.94% (inactive). `CN1C(=O)CC(c2ccccc2)C1=O` (stereo not drawn): the inhibition is -1.61% (inactive). Regarding `COc1ccccc1NC(=O)CSc1nnc(Cn2nnc(-c3ccccc3)n2)n1-c1ccccc1`, the inhibition was -2.49% (inactive). Take `COc1cccc2c1C(=O)c1c(O)c3c(c(O)c1C2=O)CC(O)(C(C)=NNC(=O)c1ccc(Cl)c(Cl)c1)CC3OC1CC(N)C(O)C(C)O1` (stereo not drawn): the inhibition was 59.5% (active). As for `CC1CC(C)CN(C(=O)COC(=O)c2ccc3ncsc3c2)C1` (stereo not drawn), the inhibition is -1.75% (inactive). Regarding `CCC(=O)Nc1nnc(S(=O)(=O)N(CC(C)C)c2ccccc2)s1`, the inhibition is -1.99% (inactive).

`COc1ccccc1CNC(=O)CSc1nc(=O)n(Cc2ccncc2)c2c1CCC2`: the inhibition is -0.173% (inactive). On to `CN(CC#CCC(c1ccccc1)c1ccccc1)C(C)(C)C`, for which the inhibition is -4.42% (inactive).
